Screens: PubChem BioAssay, several laboratories
A selection follows.
CYP2C19 inhib: blockers of cytochrome P450 2C19 activity – biochemical, luminescence, ADME assay, primary screen; P33261; CYP2C19 Supersomes, luciferin-H EGE luminescence, 30 min; inhibition, % at 5 µM; hit rate 21% among 96,000; AID 778, 2007;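 active = CYP2C19 inhibition above a set limit at 5 µM in the primary screen, cut at about 50% in these data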;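 note: plate controls were negative control wells for no effect and 2.5 mM tranylcypromine positive control for full effect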
PostGolgi ctrl: growth inhibition of yeast control strain, primary screen, counter-screen for post-Golgi transport modulator project; efflux-deficient yeast background strain, growth absorbance A615, 16 h; inhibition, % at 10 µM; AID 738, 2007; hit rate 5% among 98,000
CYP2C19 act: human CYP2C19 activators, primary screen, biochemical, luminescence; activation factor at 5 µM; Cytochrome P450 2C19 (Homo sapiens), P33261; recombinant CYP2C19, luciferin-H EGE luminescence; stronger effect = higher value; 0 = fully inhibited enzyme, 1 = untreated enzyme; 96,000 tested, under 10 active;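 active = activation factor of at least 2 at 5 µM in the primary screen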;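 note: 0 = wells with 2.5 mM tranylcypromine and 1 = vehicle-only wells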
CYP2C9 inhib: blockers of cytochrome P450 2C9 activity – biochemical, luminescence, ADME assay, primary screen. CYP2C9 Supersomes, luciferin-H conversion. AID 777, 2007. inhibition, % at 5 µM. hit rate 20% among 96,000. P11712;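 active = blocking of liver enzyme CYP2C9 beyond about 50% at 5 µM, limit read from the data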
Target sequence (P11712 whole entry, looked up): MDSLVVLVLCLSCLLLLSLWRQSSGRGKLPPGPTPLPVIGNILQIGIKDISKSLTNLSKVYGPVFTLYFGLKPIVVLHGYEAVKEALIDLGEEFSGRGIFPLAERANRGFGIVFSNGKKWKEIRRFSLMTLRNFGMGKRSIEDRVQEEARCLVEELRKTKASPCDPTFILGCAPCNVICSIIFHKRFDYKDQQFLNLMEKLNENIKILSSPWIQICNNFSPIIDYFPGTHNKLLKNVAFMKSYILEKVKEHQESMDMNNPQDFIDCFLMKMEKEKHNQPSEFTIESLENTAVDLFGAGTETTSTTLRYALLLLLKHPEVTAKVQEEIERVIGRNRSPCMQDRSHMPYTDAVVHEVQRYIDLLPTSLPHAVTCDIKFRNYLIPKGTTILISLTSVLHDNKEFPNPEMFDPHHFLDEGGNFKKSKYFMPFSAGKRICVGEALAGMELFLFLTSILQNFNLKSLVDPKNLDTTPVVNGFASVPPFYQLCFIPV
PostGolgi yeast: phenotypic screen on post-Golgi transport, primary screen | hit rate 0.9% among 98,000 | post-Golgi transport phenotypic cell assay | inhibition, % at 10 µM;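 note: yeast cells grown in 1536-well plates; yeast grown about 18 h at 30C before absorbance read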
CYP2C9 activ: human CYP2C9 activators, primary screen, biochemical, luminescence. Cytochrome P450 2C9 (Homo sapiens), P11712. recombinant CYP2C9, luciferin-H conversion; stronger effect = higher value; factor 1 = untreated enzyme, 0 = blocked. activation factor at 5 µM. hit rate 1.4% among 96,000;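 active = activation factor of 2 or more for CYP2C9 at a 5 µM dose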;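 note: 0 = sulfaphenazole-blocked wells and 1 = vehicle-only wells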
* hit, by the source's call; . = no result shown. Cut-off read from the data, not from the text of the source, unless noted: active = inhibition above about 30%; inactive = the rest.

SMILES	CYP2C19 inhib	PostGolgi ctrl	CYP2C19 act	CYP2C9 inhib	PostGolgi yeast	CYP2C9 activ
CN(C)S(=O)(=O)c1cccc2nsnc12	16	-2	0.8	12	-1	0.9
COc1ccc(OC)c2c1sc(=NC(=O)c1cccc(N3C(=O)CCC3=O)c1)n2C	1	31*	1	-2	-11	1
COCCNC(=O)C(OC(=O)c1cccs1)c1ccccc1 (stereo not given)	4	10	1	-8	6	1.1
CCOc1cc2[nH]c(=O)n(CCCC(=O)NCc3ccc(OC)cc3)c(=O)c2cc1OCC	16	-2	0.8	47	-1	0.5
O=C(NCc1ccccc1F)c1ccc2c(c1)OCO2	73*	5	0.3	10	-1	0.9
Cc1ccc(NC(=O)/C(=C\C=C\c2ccccc2)NC(=O)c2ccccc2)cc1	46	9	0.5	68*	-3	0.3
CCOc1ccccc1NC(=O)N1CCCC1C(=O)Nc1nnc(CC)s1 (stereo not given)	6	26	0.9	7	.	0.9
COC(=O)c1cc(OC)c(OC)cc1NC(=O)CCCCCN1C(=O)CCC1=O	62*	8	0.4	44	15	0.6
COC(=O)c1cc(S(=O)(=O)N2CCC(C)CC2)ccc1F	88*	3	0.1	33	5	0.7
Cc1c(Cl)c([N+](=O)[O-])nn1Cc1ccc(C(=O)N/N=C\c2cccc(Br)c2)o1	68*	18	0.3	64*	67*	0.4
COc1ccc(CCNC(=O)CC2Nc3ccccc3NC2=O)cc1OC (stereo not given)	21	3	0.8	27	5	0.7
O=c1c2ccccc2nc(SCc2cn3ccsc3n2)n1-c1ccc(F)cc1	84*	52*	0.2	97*	-2	0
Cc1ccc2cc3c(nc2c1)N(Cc1ccco1)CC3	9	2	0.9	5	9	1
CN1CCN(c2nc(-c3ccncc3)nc3ccccc23)CC1	28	-1	0.7	20	-3	0.8
O=S(=O)(NCc1cn2ccsc2n1)c1ccc(Oc2ccccc2)cc1	69*	5	0.3	80*	8	0.2
COC(=O)c1ccc(CSc2nnc(Nc3cccc(OC)c3)s2)o1	33	14	0.7	40	-6	0.6
O=c1oc(-c2cccnc2)nc2ccccc12	5	4	0.9	-2	-4	1
O=C(c1cccs1)N1CCCC(c2ccccc2)C1 (stereo not given)	85*	37*	0.1	53*	-2	0.5
Nc1ccc(C(=O)N/N=C\c2cc(N=Nc3cccc4ccccc34)ccc2O)cc1	12	0	0.9	14	-1	0.9
COc1ccc(CC(NC(C)=O)C(=O)NC2CCN(S(=O)(=O)c3ccccc3)CC2)cc1OC (stereo not given)	-4	0	1	-42	4	1.4
COc1cc(C(C(=O)NC(C)(C)C)N(Cc2ccc3c(c2)OCO3)C(=O)c2cnccn2)cc(OC)c1OC (stereo not given)	-1	-3	1	-27	9	1.3
COc1ccc(S(=O)(=O)Cc2ccc(C(=O)N3CCCC3)o2)cc1	7	3	0.9	5	-5	0.9
CC(C)C(c1nnnn1Cc1ccc(F)cc1)N1CCN(C(=O)c2ccco2)CC1 (stereo not given)	50*	15	0.5	62*	9	0.4
O=C(c1ccccc1)N1CCN(c2ccc(NCc3ccc4c(c3)OCO4)cc2)CC1	44	17	0.6	68*	-1	0.3
Nn1c(SCc2cccc3ccccc23)nnc1-c1ccco1	36	10	0.6	-164	-21	2.6*
O=C(Nc1cccnc1)c1cc(-c2cccs2)on1	-8	6	1.1	-2	-5	1
O=C(Nc1ccc2c(c1)OCCO2)c1cc(-c2ccccc2)nc2ccccc12	24	6	0.8	44	17	0.6
c1nc(N2CCNCC2)c2sc3nc(N4CCOCC4)c4c(c3c2n1)CCC4	15	.	0.8	30	.	0.7
O=c1[nH]c(C2CCCN(S(=O)(=O)c3ccccc3)C2)nc2c1nnn2Cc1ccccc1F (stereo not given)	.	-3	.	.	4	.
